Hit rate of the full screen: of about 5,500 compounds, about 2,000 (36%) were called active. Not shown: some 18% with an inconclusive outcome. No stated cut-off is given here; in the data, active means normalized growth mostly below about 0.91 (no sharp cut-off); inconclusive means no clear call, values can overlap the other calls; inactive means mostly above about 0.92. The list shows a part of the results.
Test: chemical genetic growth profiling, strain panel (AID 1159580);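 further: tested at 20 µM; growth read once vehicle control cultures reached saturation at 30 °C; 1 = growth at the plate median or of vehicle wells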
Settings: growth OD
[1] = S. cerevisiae deletion strains, locus YDL101C, strain DUN1, stronger effect = lower value
[2] = S. cerevisiae deletion strains, locus YHR030C, strain SLT2, stronger effect = lower value

Measured: normalized growth

CC(=O)c1ccccc1C(=O)c1ccc(C(C)(C)C)cc1
active: S. cerevisiae deletion strains, locus YLR113W, strain HOG1, stronger effect = lower value 0.761 | S. cerevisiae deletion strains, locus YPL256C, strain CLN2, stronger effect = lower value 0.85
inactive: S. cerevisiae deletion strains, locus YAR019C, strain CDC15, stronger effect = lower value 0.961 | S. cerevisiae deletion strains, locus YBL105C, strain PKC1, stronger effect = lower value 0.961 | S. cerevisiae deletion strains, locus YBR135W, strain CKS1, stronger effect = lower value 0.957 | S. cerevisiae deletion strains, locus YBR136W, strain MEC1, stronger effect = lower value 0.96 | S. cerevisiae deletion strains, locus YBR160W, strain CDC28, stronger effect = lower value 0.959 | S. cerevisiae deletion strains, locus YDL017W, strain CDC7, stronger effect = lower value 0.956 | S. cerevisiae deletion strains, locus YDL028C, strain MPS1, stronger effect = lower value 0.961 | [1] 0.95 | S. cerevisiae deletion strains, locus YDL108W, strain KIN28, stronger effect = lower value 0.964 | S. cerevisiae deletion strains, locus YDL132W, strain cdc53, stronger effect = lower value 0.958 | S. cerevisiae deletion strains, locus YDL214C, strain PRR2, stronger effect = lower value 0.969 | S. cerevisiae deletion strains, locus YDR052C, strain DBF4, stronger effect = lower value 0.964 | S. cerevisiae deletion strains, locus YDR054C, strain cdc34, stronger effect = lower value 0.957 | S. cerevisiae deletion strains, locus YDR226W, strain ADK1, stronger effect = lower value 0.96 | S. cerevisiae deletion strains, locus YDR477W, strain SNF1, stronger effect = lower value 0.969 | S. cerevisiae deletion strains, locus YER123W, strain YCK3, stronger effect = lower value 0.982 | S. cerevisiae deletion strains, locus YER133W, strain GLC7, stronger effect = lower value 0.953 | S. cerevisiae deletion strains, locus YFL009W, strain cdc4, stronger effect = lower value 0.953 | S. cerevisiae deletion strains, locus YFL029C, strain CAK1, stronger effect = lower value 0.953 | S. cerevisiae deletion strains, locus YFR003C, strain YPI1, stronger effect = lower value 0.961 | S. cerevisiae deletion strains, locus YFR019W, strain FAB1, stronger effect = lower value 0.981 | S. cerevisiae deletion strains, locus YFR028C, strain CDC14, stronger effect = lower value 0.965 | S. cerevisiae deletion strains, locus YGR040W, strain KSS1, stronger effect = lower value 0.967 | S. cerevisiae deletion strains, locus YGR052W, strain FMP48, stronger effect = lower value 0.992 | S. cerevisiae deletion strains, locus YGR092W, strain DBF2, stronger effect = lower value 0.954 | [2] 0.855 | S. cerevisiae deletion strains, locus YHR079C, strain IRE1, stronger effect = lower value 0.918 | S. cerevisiae deletion strains, locus YHR082C, strain KSP1, stronger effect = lower value 1.07 | S. cerevisiae deletion strains, locus YHR205W, strain SCH9, stronger effect = lower value 1 | S. cerevisiae deletion strains, locus YIL147C, strain SLN1, stronger effect = lower value 0.961 | S. cerevisiae deletion strains, locus YJL095W, strain BCK1, stronger effect = lower value 0.999 | S. cerevisiae deletion strains, locus YJL128C, strain PBS2, stronger effect = lower value 0.918 | S. cerevisiae deletion strains, locus YJL157C, strain FAR1, stronger effect = lower value 0.984 | S. cerevisiae deletion strains, locus YJR016C, strain ILV3, stronger effect = lower value 0.969 | S. cerevisiae deletion strains, locus YJR066W, strain TOR1 (second series), stronger effect = lower value 0.989 | S. cerevisiae deletion strains, locus YJR066W, strain TOR1, stronger effect = lower value 1.04 | S. cerevisiae deletion strains, locus YKL048C, strain ELM1, stronger effect = lower value 0.939 | S. cerevisiae deletion strains, locus YKL067W, strain YNK1, stronger effect = lower value 0.967 | S. cerevisiae deletion strains, locus YKL101W, strain HSL1, stronger effect = lower value 0.976 | S. cerevisiae deletion strains, locus YKL193C, strain SDS22, stronger effect = lower value 0.961 | S. cerevisiae deletion strains, locus YKL203C, strain TOR2, stronger effect = lower value 0.989 | S. cerevisiae deletion strains, locus YLR133W, strain CKI1, stronger effect = lower value 0.986 | S. cerevisiae deletion strains, locus YLR403W, strain SFP1, stronger effect = lower value 0.985 | S. cerevisiae deletion strains, locus YML070W, strain DAK1, stronger effect = lower value 0.953 | S. cerevisiae deletion strains, locus YMR001C, strain CDC5, stronger effect = lower value 0.959 | S. cerevisiae deletion strains, locus YMR205C, strain PFK2 (second series), stronger effect = lower value 0.981 | S. cerevisiae deletion strains, locus YMR277W, strain FCP1, stronger effect = lower value 0.963 | S. cerevisiae deletion strains, locus YNL006W, strain LST8, stronger effect = lower value 0.954 | S. cerevisiae deletion strains, locus YNL020C, strain ARK1, stronger effect = lower value 0.99 | S. cerevisiae deletion strains, locus YNL161W, strain CBK1, stronger effect = lower value 0.959 | S. cerevisiae deletion strains, locus YNL183C, strain NPR1, stronger effect = lower value 1 | S. cerevisiae deletion strains, locus YNL207W, strain RIO2, stronger effect = lower value 0.958 | S. cerevisiae deletion strains, locus YNL222W, strain SSU72, stronger effect = lower value 0.966 | S. cerevisiae deletion strains, locus YNL307C, strain MCK1 (second series), stronger effect = lower value 0.975 | S. cerevisiae deletion strains, locus YOL078W, strain AVO1, stronger effect = lower value 0.967 | S. cerevisiae deletion strains, locus YOL136C, strain PFK27, stronger effect = lower value 0.98 | S. cerevisiae deletion strains, locus YOR061W, strain CKA2, stronger effect = lower value 0.975 | S. cerevisiae deletion strains, locus YOR119C, strain RIO1, stronger effect = lower value 1.02 | S. cerevisiae deletion strains, locus YOR231W, strain MKK1, stronger effect = lower value 0.949 | S. cerevisiae deletion strains, locus YOR329C, strain SCD5, stronger effect = lower value 0.961 | S. cerevisiae deletion strains, locus YPL031C, strain PHO85, stronger effect = lower value 0.961 | S. cerevisiae deletion strains, locus YPL153C, strain RAD53, stronger effect = lower value 0.953 | S. cerevisiae deletion strains, locus YPL204W, strain HRR25, stronger effect = lower value 0.96 | S. cerevisiae deletion strains, locus YPL209C, strain IPL1, stronger effect = lower value 0.959 | S. cerevisiae deletion strains, locus YPR025C, strain CCL1, stronger effect = lower value 0.96 | S. cerevisiae deletion strains, locus YPR106W, strain ISR1, stronger effect = lower value 0.969 | S. cerevisiae deletion strains, locus YPR111W, strain DBF20, stronger effect = lower value 0.946 | S. cerevisiae deletion strains, strain NNK1, stronger effect = lower value 0.96 | S. cerevisiae deletion strains, strain TSCII, stronger effect = lower value 0.955

COc1cccc(C(=O)N/N=C(/C)c2ccccc2O)c1
inactive: S. cerevisiae deletion strains, locus YAL013W, strain DEP1, stronger effect = lower value 0.975 | S. cerevisiae deletion strains, locus YBR229C, strain ROT2, stronger effect = lower value 0.961 | S. cerevisiae deletion strains, locus YCL061C, strain MRC1, stronger effect = lower value 0.915 | [1] 0.93 | S. cerevisiae deletion strains, locus YDR150W, strain NUM1, stronger effect = lower value 0.92 | S. cerevisiae deletion strains, locus YEL061C, strain CIN8, stronger effect = lower value 0.982 | S. cerevisiae deletion strains, locus YGR078C, strain PAC10, stronger effect = lower value 0.955 | S. cerevisiae deletion strains, locus YHR087W, strain rtc3, stronger effect = lower value 0.981 | S. cerevisiae deletion strains, locus YJR043C, strain POL32, stronger effect = lower value 0.958 | S. cerevisiae deletion strains, locus YJR075W, strain HOC1, stronger effect = lower value 0.969 | S. cerevisiae deletion strains, locus YLR058C, strain SHM2 (second series), stronger effect = lower value 0.994 | S. cerevisiae deletion strains, locus YMR219W, strain ESC1, stronger effect = lower value 0.987 | S. cerevisiae deletion strains, locus YMR263W, strain SAP30, stronger effect = lower value 0.969 | S. cerevisiae deletion strains, locus YNL153C, strain GIM3, stronger effect = lower value 0.973 | S. cerevisiae deletion strains, locus YNL322C, strain KRE1, stronger effect = lower value 0.985 | S. cerevisiae deletion strains, locus YPL055C, strain LGE1, stronger effect = lower value 0.991
active: [2] 0.466 | S. cerevisiae deletion strains, locus YKL190W, strain CNB1, stronger effect = lower value 0.802 | S. cerevisiae deletion strains, locus YLR039C, strain RIC1, stronger effect = lower value 0.618 | S. cerevisiae deletion strains, locus YLR085C, strain ARP6, stronger effect = lower value 0.395 | S. cerevisiae deletion strains, locus YLR262C, strain YPT6, stronger effect = lower value 0.625 | S. cerevisiae deletion strains, locus YML094W, strain GIM5, stronger effect = lower value 0.817 | S. cerevisiae deletion strains, locus YMR307W, strain GAS1, stronger effect = lower value 0.537 | S. cerevisiae deletion strains, locus YNL128W, strain TEP1, stronger effect = lower value 0.871 | S. cerevisiae deletion strains, locus YNL298W, strain CLA4 (second series), stronger effect = lower value 0.805 | S. cerevisiae deletion strains, locus YNR030W, strain Alg12, stronger effect = lower value 0.759 | S. cerevisiae deletion strains, locus YPL241C, strain CIN2, stronger effect = lower value 0.791 | S. cerevisiae deletion strains, locus YPR135W, strain CTF4, stronger effect = lower value 0.592 | S. cerevisiae strains, strain wild type, stronger effect = lower value 0.777
